ssDAF12 agonist: S. stercoralis DAF-12 nuclear receptor activators, primary screen, cell-based, luminescence, HEK293, GRIP1 co-expression, lit1-tk-luc. actives 1% (n = 370,000). AID 652126, 2013. HEK293 ssDAF-12/GRIP1 lit1-tk-luc reporter; % of 3 µM dafachronic acid response. Nuclear hormone receptor DAF-12 (Strongyloides stercoralis). activation, % at 6.8 µM;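 active = activation above the mean over all tested compounds plus 3 SD, cut at about 0.9% in these data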;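 also: 0% = DMSO-only wells and 100% = 3 µM delta7-dafachronic acid wells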
hcDAF-12 act: H. contortus DAF-12 nuclear receptor activators, primary screen, cell-based, luminescence, HEK293, lit1-tk-luc reporter | actives 1.4% (n = 370,000) | HEK293 hcDAF-12 lit1-tk-luc reporter; 0% DMSO, 100% Δ7-dafachronic acid | AID 652067, 2013 | activation, % at 6.8 µM;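 active = activation above the mean of all tested compounds plus 3 SD, cut at about 5.5% in these data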;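 also: 100% = response to 3 µM Δ7-dafachronic acid high control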
hgDAF12 agonist: H. glycines DAF-12 receptor agonists, primary screen, cell-based, luminescence, HEK293, GAL4 fusion, UAS-luciferase; Nuclear hormone receptor DAF-12 (Heterodera glycines), GAL4 fusion; HEK293 GAL4-hgDAF12 UAS-luciferase reporter, agonist luminescence; normalized to butyrate control; activation, % at 6.8 µM; actives 1.8% (n = 370,000);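 active = activation above a cutoff set at the mean of all screened compounds plus 3 SD, cut at about 10% in these data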;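 also: 0% = DMSO wells and 100% = sodium butyrate wells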
DAX1 inh-1: DAX1 (NR0B1) inhibitors, primary screen, cell-based, HEK293, Gal4-DAX1, luciferase luminescence. Nuclear receptor subfamily 0 group B member 1 (Homo sapiens), P51843. HEK293 Gal4-DAX1 luciferase reporter. inhibition, % at 6.75 µM. actives 0.99% (n = 340,000). AID 504766, 2011;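 active = inhibition above the mean over all tested compounds plus 3 SD, cut at about 4.2% in these data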;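 also: 0% = DAX1-transfected cells with DMSO and 100% = empty-vector control cells with DMSO; inhibition shows as a rise in luminescence from relieved DAX1 repression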
Target sequence (P51843 207-470 limits assumed): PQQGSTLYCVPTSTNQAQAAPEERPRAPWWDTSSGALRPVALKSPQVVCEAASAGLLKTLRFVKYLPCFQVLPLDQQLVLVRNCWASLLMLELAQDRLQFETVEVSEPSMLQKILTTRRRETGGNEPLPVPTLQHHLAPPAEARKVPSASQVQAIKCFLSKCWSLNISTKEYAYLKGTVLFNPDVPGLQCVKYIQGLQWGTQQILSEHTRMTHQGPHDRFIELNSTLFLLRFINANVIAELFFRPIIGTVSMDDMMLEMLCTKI
DAX1 inh-2: DAX1 (NR0B1) inhibitors on StAR promoter, primary screen, cell-based, luminescence, SF-1 (NR5A1), full-length DAX-1; inhibition, % at 6.8 µM; actives 1.1% (n = 370,000); HEK293T StAR-luciferase reporter, SF-1/DAX-1 repression relief;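 active = inhibition above the mean over all tested compounds plus 3 SD, cut at about 3.6% in these data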;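 also: 0% = DAX-1 cells with DMSO and 100% = cells lacking DAX-1 with DMSO; higher inhibition means more luminescence from relief of DAX-1 repression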
hgDAF12 ag: H. glycines DAF-12 receptor agonists, confirmation, cell-based, luminescence, HEK293, GAL4-LBD fusion; shares compounds with hgDAF12 agonist; HEK293 GAL4-hgDAF12 luciferase reporter, agonist mode; percent of butyrate response; activation, % at 6.8 µM; actives 80% (n = 3,300); AID 743050, 2013;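 active = mean activation over triplicate wells above the hit cutoff derived from the earlier primary screen, cut at about 11% in these data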;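 also: 0% = DMSO low control and 100% = 2 mM sodium butyrate high control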
LXR ag 2: LXR agonists, Gal4 luciferase reporter, confirmation, counter-screen for hgDAF-12 agonist project, cell-based, luminescence, HEK293, H. glycines campaign; shares compounds with hgDAF12 agonist; 24 h; activation, % at 6.8 µM; 3,300 tested, under 10 active;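 active = mean activation of the triplicate above a set limit carried over from the primary screen, none filed active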
* = called active by the depositor; . = not tested or not shown. Hits are enriched below; roughly 4.1% of the tested compounds scored in any of these assays.

SMILES | ssDAF12 agonist | hcDAF-12 act | hgDAF12 agonist | DAX1 inh-1 | DAX1 inh-2 | hgDAF12 ag | LXR ag 2
CC[N+](CC)(CC)CC(=O)Nc1ccc(SC(F)F)cc1 | -1 | -1 | -2 | 2 | 0 | . | .
O=C(Nc1cccc(O)c1)c1ccc(C(F)(F)F)cc1 | 0 | 4 | 14* | 2 | 2 | 13* | 1
Cc1ccc2nc(NC(=O)/C=C/c3ccc4c(c3)OCO4)sc2c1 | 0 | -2 | -3 | 1 | 0 | . | .
CCC(C)NC(=O)c1cc(-c2ccccc2O)on1 (configuration not stated) | -1 | 3 | 14* | 1 | 3 | 9 | 0
CCn1c(-c2ccc(N(C)C)cc2)nc2ccccc21 | 0 | 4 | 3 | -1 | -1 | . | .
CS(=O)(=O)c1ccc2nc(NC(=O)c3ccco3)sc2c1 | -1 | 4 | 15* | 0 | 3 | 14* | 1
NC(=O)c1sc2nc(-c3ccccc3)ccc2c1N | -1 | 2 | 9 | 3 | 1 | . | .
COc1ccc(Nc2nc(N)nc(CSc3nccn3C)n2)cc1 | 0 | 3 | 21* | 1 | 3 | 13* | 0
Cc1ccc(NC2CC(=O)N(c3ccc(C)cc3)C2=O)cc1 (configuration not stated) | -1 | 2 | -2 | -1 | 0 | . | .
COc1cccc(/C=N/n2cnc3ccccc32)c1OC | 0 | 4 | 14* | 2 | 3 | 14* | 1
CCN(CC)c1ccc(C=N/C(C#N)=C(\N)C#N)cc1 | -1 | 4 | 15* | 1 | 1 | 10 | 0
Fc1ccc2nc(Nc3ccccc3)sc2c1 | -1 | 4 | 19* | 2 | 3 | 14* | 1
Cc1ccc2nc(-c3ccc(NC(=O)CSc4nnc(Cc5cccs5)n4C)cc3)sc2c1 | 0 | 4 | 13* | . | 2 | 16* | 1
CC1CCc2c(sc(NC(=O)C3CCCO3)c2C#N)C1 (configuration not stated) | -1 | 1 | 20* | 2 | 3 | 10* | 1
CC(=O)c1ccc(NC(=O)C2CC(=O)N(Cc3ccccc3)C2)cc1 (configuration not stated) | -1 | 0 | 14* | 1 | 1 | 10 | 0
COc1ccc(C(=O)OCCN2CCN(C3CN(Cc4cn(Cc5cccc(C)c5)nn4)S(=O)(=O)C3)CC2)cc1OC (configuration not stated) | -2 | -5 | -2 | . | -4 | . | .
CN1CCC(N[C@@H](Cc2ccccc2)C(=O)NCC(c2ccccc2)c2ccccc2)(C(=O)NC2CCCCC2)CC1 | 0 | -2 | -4 | . | . | . | .
CN(C)c1ccc(/C=N/OC(=O)Nc2ccccc2)cc1 | 0 | 5.8* | 14* | 1 | 2 | 18* | 1
O=C(NCc1ccc2c(c1)OCO2)c1c(-c2ccccc2)sc2ccccc12 | -1 | 2 | 3 | 2 | 0 | . | .
COc1ccc(/C=N/NC(=O)C(=O)NCc2cccnc2)cc1 | -1 | -2 | -3 | -1 | 0 | . | .
CCN1CCCc2cc(CN(CCN3CCOCC3)C(=S)Nc3cc(F)cc(F)c3)ccc21 | -2 | 0 | 1 | -1 | 0 | . | .
COc1cc(CN2CCCC(N3CCN(c4ccc(F)cc4)CC3)C2)ccc1F (configuration not stated) | -2 | 0 | 1 | -1 | 0 | . | .
CCCn1c(C)cc(C(=O)COc2ncnc3sccc23)c1C | -1 | 3 | 14* | 1 | 2 | 13* | 0
c1ccc(-c2nc3ccccn3c2NCc2ccc3c(c2)OCO3)cc1 | -1 | 0 | 6 | -1 | 0 | . | .
Cc1cc(=O)oc2cc(OC(C)C(=O)NCC3CCC(C(=O)O)CC3)ccc12 (configuration not stated) | -1 | 0 | -3 | 3 | 0 | . | .
SMILES | ssDAF12 agonist | hcDAF-12 act | hgDAF12 agonist | DAX1 inh-1 | DAX1 inh-2 | hgDAF12 ag | LXR ag 2
Cc1cc(C(=O)CSc2ncccn2)c(C)n1-c1cccc(F)c1 | 2.3* | 6.1* | 14* | 2 | 4.3* | 15* | 1
O=C(NCc1ccccc1)c1cc(-c2ccco2)on1 | -1 | 1 | 2 | 0 | 0 | . | .
O=C(O)c1cc(-c2cccs2)[nH]n1 | 0 | 0 | 15* | 1 | 0 | 1 | 0
CC(C)c1ccc(NC(=S)N2CCN(C)CC2)cc1 | 0 | -1 | 2 | 1 | 1 | . | .
O=S(=O)([N-]c1nc2ccccc2nc1-[n+]1ccccc1)c1ccccc1 | -1 | -2 | 0 | 0 | 0 | . | .
O=C(/C=C/c1cn(CC(O)CN2CCCCC2)c2ccccc12)c1ccccc1 (configuration not stated) | -1 | 4 | 2 | -2 | 0 | . | .
CCCCCn1c(=O)c(-c2nc3ccccc3[nH]2)c(O)c2ccccc21 | 0 | 4 | 1 | . | 0 | . | .
CNC(=S)NN=C(C)CCCC(C)=NNC(=S)NC | -1 | -1 | -1 | -1 | 0 | . | .
CCCCN1C(=O)C(=O)N(c2ccccc2)C1=S | 0 | 4 | 16* | 2 | 4.1* | 14* | 1
CSCCNC(=O)c1ccc(C(C)(C)C)cc1 | 1.1* | 4 | 16* | 0 | 3 | 16* | 1
O=C(NNC(=S)Nc1ccccc1)c1ccc(O)cc1 | 0 | 2 | 15* | 6.0* | 3 | 12* | 1
O=C(Nc1ccc(NC(=O)c2cccs2)cn1)c1ccccc1 | 0 | 5 | 16* | 1 | 3 | 15* | 1
O=c1cc(-c2ccc(O)cc2)oc2cc(O)cc(O)c12 | -1 | 0 | 18* | 2 | 3.8* | 10 | 1
CCCSc1nsc(NC(=O)CC)n1 | -1 | 4 | 17* | 1 | 3 | 11* | 1
Cc1ccccc1OCCNC(=O)c1ccc2ccccc2n1 | 0 | 2 | 15* | 3 | 3 | 12* | 1
COc1cc(C(=O)N/C(=C\c2cn(C)c3ccccc23)C(=O)NCCCN2CCOCC2)cc(OC)c1OC | -1 | -1 | -1 | -1 | 0 | . | .
Cc1cc(C)c2sc(N)nc2c1 | -1 | -2 | 14* | -1 | -1 | 1 | 0

Compound activity as filed in PubChem BioAssay.
